Seven compounds from PubChem BioAssay (Tox21) can be followed below.

Values without a mark were called inactive. Results filed as inconclusive are left out. Activity calls are given as the source filed them. Unless noted, calls follow the shape of the full dose curve.

Experiment [1] in a line: Nuclear factor erythroid 2-related factor 2/antioxidant responsive element (Nrf2/ARE) small molecule agonists: qHTS cell viability counter screen in human keratinocytes (AID 1919968; active = well fitted curve in the direction sought with a large enough effect in the repeat runs; an effect the other way counts as inactive or inconclusive; also: nearly all actives have a fitted effect of over 55% in size; also: potency is read from the fitted curve at half-maximal effect). In short, it runs like this:
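Viability counter-screen: KeratinoSens reporter cells, DMSO-delivered compounds, 23 h at 37 C, CellTiter-Fluor fluorescence.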

The nature of experiment [2]: Nuclear factor erythroid 2-related factor 2/antioxidant responsive element (Nrf2/ARE) small molecule agonists: luciferase reporter gene qHTS assay in human keratinocytes (AID 1919969). Also: nearly all actives have a fitted effect of over 35% in size. Also: potency is read from the fitted curve at half-maximal effect. A general note: Reporter assays use an easily measured gene product as a stand-in for the process of interest.
Experiment [3] addresses Gonadotropin-releasing hormone receptor (Homo sapiens) (UniProt P30968). The experiment is described as follows: Human gonadotropin-releasing hormone receptor (GnRHR) small molecule agonists, calcium flux assay in GnRHR-HEK293 cells (AID 1920063). Also: nearly all actives have a fitted effect of over 35% in size. The method, boiled down: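 Tox21-format agonist screen using human GnRHR-expressing HEK293 cells and a fluorescent calcium dye; kinetic 3-min fluorescence reading after compound addition, 15-point concentration series run in triplicate.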
For orientation: Calcium flux is commonly read through the fluorescence of an indicator in the cells.

The target in experiment [4] is KiSS-1 receptor (Homo sapiens) (UniProt Q969F8). The experiment is described as follows: Human kisspeptin (KISS1R) small molecule agonists, calcium flux assay in KISS1R-HEK293 cells (AID 1920064; active = well fitted curve in the direction sought with a large enough effect in the repeat runs; an effect the other way counts as inactive or inconclusive). The method, boiled down:
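Intracellular calcium mobilization in KISS1R-HEK293 cells was recorded by fluorescence (Ex/Em 480/540) for 3 min following compound addition to cells pre-loaded 1 h with calcium dye.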

A short description of experiment [5]: G protein-coupled receptor (GPCR) small molecule agonists, calcium flux assay: HEK293 wild type cell line counter screen (AID 1920065). In short, it runs like this: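 In this agonist-mode screen, ATP is the positive control and DMSO the vehicle. Cells grow 18 h before a 1 h dye incubation at 37 C; signal is taken at Ex/Em 480/540 over 3 min.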
Experiment [6] can be described thus: p53 small molecule agonists, cell-based qHTS assay with human liver microsomes (AID 1963577).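 Also: p53 response element beta-lactamase reporter cells with liver microsomes plus NADPH.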 The method, boiled down: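 16 h, 37 C exposure of p53RE-bla cells to compounds with human liver microsomes and NADPH (0.5 mg/mL final each); detection via LiveBLAzer mixture, 2 h dark at room temperature.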
Background: In qHTS, concentration-response curves come from the screen itself.

Experiment [7] can be described thus: p53 small molecule agonists, cell-based qHTS assay with rat liver microsomes (AID 1963578). In short, it runs like this: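 With rat liver microsomes and NADPH present (0.5 mg/mL final each), p53RE-bla cells are treated with compound for 16 h at 37 C. LiveBLAzer detection mixture is then applied for 2 h at room temperature in the dark.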
Experiment [8] can be described thus: p53 small molecule agonists, cell-based qHTS assay with human liver microsomes: qHTS cell viability counter screen (AID 1963579). Also: nearly all actives have a fitted effect of over 45% in size. In short, it runs like this:
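In this multiplexed counter screen, the reporter plates were subsequently treated with CellTiter-Glo so that cell viability, reflected by luminescence, could be recorded for p53RE-bla cells dosed 16 h with compounds under microsomal activation (HLM and NADPH).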

Experiment [9] in a line: p53 small molecule agonists, cell-based qHTS assay with rat liver microsomes: qHTS cell viability counter screen (AID 1963580). Also: nearly all actives have a fitted effect of over 45% in size. The method, boiled down: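 Viability is assessed in parallel with the p53 reporter read: HCT-116 p53RE-bla cells receive compounds plus rat microsomes and NADPH (0.5 mg/mL final apiece), incubate 16 h at 37 C, and then CellTiter-Glo luminescence is recorded.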

Experiment [10] can be described thus: p53 small molecule agonists, cell-based qHTS assay: qHTS cell viability counter screen (AID 1963581). Also: nearly all actives have a fitted effect of over 45% in size. In short, it runs like this: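 Compounds are pinned onto HCT-116 p53RE-bla cells and left 16 h at 37 C. Following the reporter FRET read, ATP is quantified by CellTiter-Glo luminescence after 30 min at room temperature.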
The nature of experiment [11]: p53 small molecule agonists, cell-based qHTS assay (AID 1963582; active = well fitted activation curve with a large enough effect in the signal ratio in the repeat runs, not every such curve was filed as active; the % refers to the signal ratio; also: potency is read from the fitted curve at half-maximal effect). In short, it runs like this:
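Agonist activity was scored from beta-lactamase FRET fluorescence in p53RE-bla cells treated 16 h at 37 C with compounds in DMSO, substrate incubation being 2 h at room temperature.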

Experiment [12] addresses 5-hydroxytryptamine receptor 2A (Homo sapiens) (UniProt P28223). The experiment is described as follows: 5-hydroxytryptamine receptor 2A (HTR2A) small molecule antagonists, cell-based qHTS assay (AID 1963586). Also: nearly all actives have a fitted effect of over 45% in size. Also: potency is read from the fitted curve at half-maximal effect. In short, it runs like this: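 Antagonist-mode intracellular calcium assay: DOI (4 nM) added after 5 min compound pre-incubation at room temperature to dye-loaded HTR2A-CHO cells. Fluorescence followed for 3 min, sampled every second.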

For experiment [13] the target is unchanged. The experiment is described as follows: 5-hydroxytryptamine receptor 2A (HTR2A) small molecule agonists, cell-based qHTS assay (AID 1963587). Also: nearly all actives have a fitted effect of over 30% in size. Also: potency is read from the fitted curve at half-maximal effect. The method, boiled down: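 CHO cells stably expressing human HTR2A, plated 18 h, loaded with calcium dye 1 h at 37 C. Agonist mode: compounds added and intracellular calcium fluorescence recorded kinetically for 2 min at 1 sec intervals.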

The target of experiment [14] is Muscarinic acetylcholine receptor M1 (Homo sapiens) (UniProt P11229). The experiment is described as follows: Cholinergic receptor muscarinic 1 (CHRM1) small molecule antagonists, cell-based qHTS assay (AID 1963588). Also: nearly all actives have a fitted effect of over 40% in size. In short, it runs like this: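 CHRM1-CHO calcium-flux assay, antagonist mode. Cells were seeded 18 h, dye-loaded 1 h at 37 C and given compound for 5 min at RT, then acetylcholine was added at 50nM. FDSS fluorescence was read 3 min; 15 concentrations, three runs.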

Experiment [15] shares this target. The experiment is described as follows: Cholinergic receptor muscarinic 1 (CHRM1) small molecule agonists, cell-based qHTS assay (AID 1963589). Also: nearly all actives have a fitted effect of over 35% in size. The method, boiled down: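 Stable CHRM1-CHO cells (human receptor) were incubated 18 h, dye-loaded for 1 h at 37 C and exposed to test compounds for agonist activity, with calcium-dependent fluorescence followed kinetically.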

The target in experiment [16] is Beta-2 adrenergic receptor (Homo sapiens) (UniProt P07550). The experiment is described as follows: Adrenergic beta2 receptor (ADRB2) small molecule antagonists, cell-based qHTS assay (AID 1963592). Also: series mostly up to about 92 µM; nearly all actives have a fitted effect of over 50% in size. In short, it runs like this: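 Cells (CHO, stable ADRB2 overexpression) incubated 18-20hr at 37C; compounds added from DMSO; agonist mix (1nM isoproterenol, 100uM IBMX, 25uM Ro-20-1724) added; 0.5hr RT; d2-cAMP and anti-cAMP-cryptate added; 1hr RT; 665/615 nm read.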

The target in experiment [17] is D(2) dopamine receptor (Homo sapiens) (UniProt P14416). The experiment is described as follows: Dopamine D2 receptor (DRD2) small molecule agonists, cell-based qHTS assay (AID 1963594). Also: nearly all actives have a fitted effect of over 35% in size. In short, it runs like this: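 HEK293 cells stably expressing human DRD2, pre-treated with PDE inhibitor Ro20-1724 (0.1 mM final) and compound 10 min at room temperature, then stimulated with NKH477 (200nM […]) for 30 min. cAMP read by HTRF (665/620 nm).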

The target is the same in experiment [18]. The experiment is described as follows: Dopamine D2 receptor (DRD2) small molecule antagonists, cell-based qHTS assay (AID 1963595; active = well fitted inhibition curve with a large enough effect in the signal ratio in the repeat runs, with a control signal flat; the % refers to the signal ratio). The method, boiled down: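 Cells were plated and grown for 24 h at 37 °C. Ro20-1724 (0.1 mM final) went in first, then compound for 10 min. NKH477 (200 nM) with quinpirole (12 nM) followed for 30 min at RT, then HTRF detection reagents for 1 h.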

Experiment [19] is described as follows: cAMP Responsive Elements (CRE) small molecule agonists, cell-based qHTS assay (AID 1963590). The method, boiled down:
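FRET-based beta-lactamase readout (LiveBLAzer B/G, 2 h RT) quantified CRE activation in HEK 293T CRE-bla cells after 3 h treatment with DMSO-dissolved compounds.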

Experiment [20] can be described thus: cAMP Responsive Elements (CRE) small molecule antagonists, cell-based qHTS assay (AID 1963591; active = well fitted inhibition curve with a large enough effect in the signal ratio in the repeat runs, not every such curve was filed as active; the % refers to the signal ratio). In short, it runs like this:
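qHTS in CRE-bla HEK 293T cells: compound in DMSO, then 0.25 uM NKH477 (final), 3 h at 37 °C/5% CO2; beta-lactamase FRET read-out after 2 h substrate incubation.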

Sequence of Muscarinic acetylcholine receptor M1 (Homo sapiens) (P11229 whole entry, looked up): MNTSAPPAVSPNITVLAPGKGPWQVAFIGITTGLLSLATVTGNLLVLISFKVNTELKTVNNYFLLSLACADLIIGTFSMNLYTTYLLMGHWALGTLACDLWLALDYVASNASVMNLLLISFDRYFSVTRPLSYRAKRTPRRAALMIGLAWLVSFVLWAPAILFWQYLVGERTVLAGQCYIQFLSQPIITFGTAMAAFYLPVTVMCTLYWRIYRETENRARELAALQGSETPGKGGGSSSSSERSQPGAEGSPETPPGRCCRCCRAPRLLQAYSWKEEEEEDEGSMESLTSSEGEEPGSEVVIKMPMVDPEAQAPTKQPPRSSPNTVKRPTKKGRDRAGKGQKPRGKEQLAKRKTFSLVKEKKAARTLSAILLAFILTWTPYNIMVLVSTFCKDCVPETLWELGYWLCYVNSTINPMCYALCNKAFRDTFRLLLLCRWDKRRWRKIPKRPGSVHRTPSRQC
Sequence of D(2) dopamine receptor (Homo sapiens) (P14416 whole entry, looked up): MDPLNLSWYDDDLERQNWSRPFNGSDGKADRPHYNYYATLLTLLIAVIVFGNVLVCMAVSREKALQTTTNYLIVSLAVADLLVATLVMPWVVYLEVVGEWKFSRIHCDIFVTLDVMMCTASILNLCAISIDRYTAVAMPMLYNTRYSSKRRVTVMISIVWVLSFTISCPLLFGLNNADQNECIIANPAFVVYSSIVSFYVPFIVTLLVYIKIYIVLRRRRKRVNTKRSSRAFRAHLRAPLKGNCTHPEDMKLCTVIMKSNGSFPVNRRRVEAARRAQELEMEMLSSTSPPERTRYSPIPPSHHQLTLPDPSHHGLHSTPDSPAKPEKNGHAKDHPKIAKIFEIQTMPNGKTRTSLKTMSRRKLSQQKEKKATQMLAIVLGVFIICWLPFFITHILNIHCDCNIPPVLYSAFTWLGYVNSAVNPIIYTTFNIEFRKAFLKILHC
Sequence of Beta-2 adrenergic receptor (Homo sapiens) (P07550 whole entry, looked up): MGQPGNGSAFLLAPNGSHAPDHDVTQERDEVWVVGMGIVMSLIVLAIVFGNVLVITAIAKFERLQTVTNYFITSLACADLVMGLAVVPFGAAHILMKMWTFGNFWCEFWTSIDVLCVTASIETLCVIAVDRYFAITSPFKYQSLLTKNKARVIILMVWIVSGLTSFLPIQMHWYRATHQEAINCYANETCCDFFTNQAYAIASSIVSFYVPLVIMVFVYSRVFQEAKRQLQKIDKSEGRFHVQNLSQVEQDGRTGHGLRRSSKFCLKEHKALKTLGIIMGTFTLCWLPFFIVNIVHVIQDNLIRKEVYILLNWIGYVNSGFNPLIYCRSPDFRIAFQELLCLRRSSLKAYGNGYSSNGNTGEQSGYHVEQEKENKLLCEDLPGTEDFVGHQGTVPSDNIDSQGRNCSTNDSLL
Sequence of 5-hydroxytryptamine receptor 2A (Homo sapiens) (P28223 whole entry, looked up): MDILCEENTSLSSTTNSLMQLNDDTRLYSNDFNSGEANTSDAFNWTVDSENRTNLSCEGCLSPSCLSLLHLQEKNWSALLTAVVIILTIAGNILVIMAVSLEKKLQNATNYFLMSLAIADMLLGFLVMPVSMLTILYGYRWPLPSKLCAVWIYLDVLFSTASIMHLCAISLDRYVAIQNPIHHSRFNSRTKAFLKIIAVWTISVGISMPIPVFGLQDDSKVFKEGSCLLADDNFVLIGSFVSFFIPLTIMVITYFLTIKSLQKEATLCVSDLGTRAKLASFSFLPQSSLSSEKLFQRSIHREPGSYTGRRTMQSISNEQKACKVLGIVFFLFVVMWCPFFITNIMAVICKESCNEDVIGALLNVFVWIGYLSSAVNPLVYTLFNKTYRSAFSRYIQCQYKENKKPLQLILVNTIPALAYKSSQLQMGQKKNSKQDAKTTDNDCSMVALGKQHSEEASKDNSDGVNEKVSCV
Sequence of Gonadotropin-releasing hormone receptor (Homo sapiens) (P30968 whole entry, looked up): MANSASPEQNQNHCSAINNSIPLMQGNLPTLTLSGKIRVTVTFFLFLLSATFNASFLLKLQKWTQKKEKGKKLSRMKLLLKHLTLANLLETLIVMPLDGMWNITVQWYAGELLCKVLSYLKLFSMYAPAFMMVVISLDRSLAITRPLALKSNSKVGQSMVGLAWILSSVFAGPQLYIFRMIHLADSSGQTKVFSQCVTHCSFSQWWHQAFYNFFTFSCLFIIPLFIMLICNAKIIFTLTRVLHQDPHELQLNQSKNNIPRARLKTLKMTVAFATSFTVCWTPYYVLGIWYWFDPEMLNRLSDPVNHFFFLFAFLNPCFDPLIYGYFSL
Sequence of KiSS-1 receptor (Homo sapiens) (Q969F8 whole entry, looked up): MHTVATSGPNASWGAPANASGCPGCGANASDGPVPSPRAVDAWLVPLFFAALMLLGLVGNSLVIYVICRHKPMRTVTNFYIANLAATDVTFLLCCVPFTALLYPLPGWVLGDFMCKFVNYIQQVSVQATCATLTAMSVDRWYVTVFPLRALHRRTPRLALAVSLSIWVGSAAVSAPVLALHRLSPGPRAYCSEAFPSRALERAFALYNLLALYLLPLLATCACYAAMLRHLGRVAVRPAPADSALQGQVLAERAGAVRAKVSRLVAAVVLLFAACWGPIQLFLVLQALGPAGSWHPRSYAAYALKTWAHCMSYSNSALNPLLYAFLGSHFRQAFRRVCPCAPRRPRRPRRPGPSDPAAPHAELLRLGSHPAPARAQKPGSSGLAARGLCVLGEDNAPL

As to `O=C(NC(=O)c1c(F)cccc1F)Nc1cc(Cl)c(Oc2ncc(C(F)(F)F)cc2Cl)c(Cl)c1`, the Potency result in [1], in experiment [2], in [3], in [4], in [5] and in experiment [6] was “inactive” each time. For the same compound, the Potency entry in experiment [7], in [8], in experiment [9], in [10], in experiment [12] and in experiment [13] was “inactive” throughout. For the same compound, the Potency entry in experiment [14], in [15], in experiment [16], in [17] and in experiment [18] was “inactive” each time. Further, in [11], the Potency is 17.5 µM (active).

As for `C=CCc1ccc(OC(=O)Cc2ccccc2)c(OC)c1`, the Potency entry in experiment [1], in experiment [2], in [3], in experiment [4], in experiment [5] and in experiment [6] was “inactive” in each case. Besides, the Potency entry in experiment [7], in experiment [8], in experiment [9], in experiment [10], in [11] and in experiment [12] was “inactive” in each case. The Potency result in [13], in experiment [14], in experiment [15], in [19], in experiment [17] and in [18] was “inactive” in each case.

For the compound `CCC[CH2][Sn]([CH2]CCC)([O]C(C)=O)[O]C(C)=O`, the Potency was 219 nM (active) in experiment [1] and 0.0978 µM (active) in experiment [2]. Moreover, the Potency entry in experiment [3], in experiment [4], in experiment [5], in experiment [6], in experiment [7] and in [8] was “inactive” each time. For the same compound, the Potency result in experiment [9], in experiment [10], in experiment [11], in experiment [12], in experiment [13] and in experiment [14] was “inactive” in each case. Also, the Potency entry in [15], in experiment [16], in experiment [17] and in experiment [18] was “inactive” in each case.

As to `CCOC(=O)NC(C)(C)Cc1ccc(Cl)cc1`, the Potency entry in experiment [1], in experiment [2], in experiment [3], in experiment [4], in [5] and in experiment [6] was “inactive” each time. For the same compound, the Potency entry in experiment [7], in experiment [8], in experiment [9], in [10], in [11] and in experiment [12] was “inactive” throughout. The Potency result in [13], in experiment [14], in [15], in [19], in [16] and in experiment [17] was “inactive” each time. Moreover, in experiment [18], the Potency entry was “inactive”.

With `CNC(C)Cc1ccc2c(c1)OCO2` (configuration not stated), the Potency result in experiment [1], in [3], in experiment [4], in experiment [5], in [6] and in [7] was “inactive” in each case. Also, the Potency result in experiment [8], in [9], in [10], in experiment [11], in experiment [14] and in [15] was “inactive” throughout. The Potency result in experiment [19], in experiment [20], in [17] and in [18] was “inactive” throughout. The figures for the Potency in experiment [2], in [12] and in [13] were 84.3 µM (active), 1.03 µM (active) and 602 nM (active), respectively.

For `C=CC(=O)N(C)C`, the Potency entry in experiment [1], in [2], in experiment [3], in experiment [4], in experiment [5] and in [6] was “inactive” in each case. Moreover, the Potency result in experiment [7], in experiment [8], in experiment [9], in experiment [10], in experiment [11] and in experiment [12] was “inactive” each time. Besides, the Potency entry in experiment [13], in experiment [14], in experiment [15], in experiment [19], in experiment [16] and in experiment [17] was “inactive” throughout. Moreover, the Potency result in [18] is “inactive”.

`CN1CCc2cc(Cl)c(O)cc2[C@H]2c3ccccc3CC[C@@H]21`: the Potency result in experiment [1], in [2], in experiment [3], in [4], in experiment [5] and in experiment [6] was “inactive” in each case. In addition, the Potency entry in experiment [7], in experiment [8], in experiment [9], in experiment [10], in [11] and in [13] was “inactive” throughout. Further, the Potency entry in [14], in [15] and in experiment [17] was “inactive” in each case. In addition, the Potency in experiment [12] is 0.0326 µM (active).
